# The list is not random: actives were taken first. Their share in the collection is about 7.4%.
# ELG1 genotoxic – induces genotoxicity in HEK293T cells with luciferase-tagged ELG1. Potency, µM (doses to about 46 µM), for inactives: at the top dose activity change, positive = activation, actives largely listed as activators. HEK293T ELG1-luciferase reporter, luminescence, 16 h. 330,000 tested, 1.3% active. AID 504466; note: % of control where 0% means no effect; nearly all actives have a fitted effect of over 60% in size
#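 Reporter readout depends on ELG1 protein level, which increases with genetic stress. After 16 hr compound exposure at 37 °C, luciferase activity was quantified using ONE-Glo.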
# NPC1 promoter act – NPC1 promoter activation; Potency, µM (doses to about 9.22 µM), for the others: at the highest dose activation, hits mostly activators; Huh7 NPC1 promoter luciferase reporter, 24 h; AID 485313; 320,000 tested, 2.4% active; note: % of control where 0% means no effect; nearly all actives have a fitted effect of over 60% in size
#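 In 1536-well qHTS, Huh7 cells harboring an NPC1 promoter–luciferase construct received compound for 24 h; activation was quantified by luminescence following luciferase reagent addition.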
# FLuc modulator – counter-screen for miR-21 project: firefly luciferase inhibitors or activators. P08659. purified FLuc, Km substrates, luminescence inhibition. Potency, µM (titrated, usually from 57.5 µM), for the others: at the top dose activity change, negative = inhibition, hits mostly inhibitors. 360,000 tested, 6.9% active. AID 588342;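 note: plate controls were vehicle for no effect and reference inhibitor for full effect; nearly all actives have a fitted effect of over 55% in size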
# Target sequence (P08659 whole entry, looked up): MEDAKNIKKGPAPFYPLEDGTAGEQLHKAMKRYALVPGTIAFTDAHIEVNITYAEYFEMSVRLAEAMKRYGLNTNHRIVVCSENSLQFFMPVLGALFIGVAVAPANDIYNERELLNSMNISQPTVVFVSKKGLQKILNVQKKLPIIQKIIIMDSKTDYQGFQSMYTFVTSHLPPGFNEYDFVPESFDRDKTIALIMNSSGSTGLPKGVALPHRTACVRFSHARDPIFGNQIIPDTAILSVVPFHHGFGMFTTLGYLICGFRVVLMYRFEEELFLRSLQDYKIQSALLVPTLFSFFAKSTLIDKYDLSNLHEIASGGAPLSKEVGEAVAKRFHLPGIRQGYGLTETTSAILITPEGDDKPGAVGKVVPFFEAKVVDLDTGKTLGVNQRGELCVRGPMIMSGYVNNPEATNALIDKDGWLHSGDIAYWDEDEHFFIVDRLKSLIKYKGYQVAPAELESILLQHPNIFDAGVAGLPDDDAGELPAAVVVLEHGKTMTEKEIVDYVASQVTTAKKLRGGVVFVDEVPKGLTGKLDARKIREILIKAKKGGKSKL
#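 Purified P. pyralis luciferase, 10 nM final, with Km-level 10 uM D-luciferin and 10 uM ATP in 50 mM Tris acetate pH 7.5, 10 mM Mg acetate, 0.01% Tween-20, 0.05% BSA; 6-point qHTS titration about 60 µM downward; luminescence read.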
# Rab9 prom act – Rab9 promoter activation. Potency, µM (top dose mostly 9.22 µM), without a hit: at the highest dose activation, negative = inhibition, usual class: activators. 320,000 tested, 2.8% active. Huh7 Rab9 promoter-luciferase reporter, luminescence, 24 h; note: % of control where 0% means no effect; nearly all actives have a fitted effect of over 60% in size
#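 Luciferase signal after 10 min detection reagent at ambient indicates Rab9 promoter upregulation; stably transfected Huh7 cells were treated 24 h with compound in DMSO at 37 °C, 5% CO2.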
# SMN2 splice enh – SMN2 splice variant enhancement; HEK293 SMN2-luciferase splicing reporter, luminescence, 30-36 h; Potency, µM (doses to about 46.1 µM), without a hit: top-dose activity change, positive = activation, usual class: activators; 210,000 tested, 2.8% active; AID 1458; note: % of control where 0% means no effect; nearly all actives have a fitted effect of over 55% in size
#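 qHTS luciferase splicing reporter: luminescence rises when SMN2 exon 7 is included in transfected HEK293 cells. Compound exposure lasted 30-36 h at 37C, with 4.5 mM final sodium butyrate as control, followed by a ONE-Glo read.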
# Luc counter – blocks Kinase-Glo luciferase, a counter-screen artifact; Kinase-Glo luciferase, ATP luminescence, 8 min; Potency, µM (series often up to 38.3 µM), for inactives: at the top dose activity change, negative = inhibition, actives largely listed as inhibitors; 200,000 tested, 0.28% active; AID 1379; note: % is set by controls: 0 for no effect and ±100 for the full control effect; nearly all actives have a fitted effect of over 60% in size
#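 Recombinant Kinase-Glo luciferase, 10 uM ATP (linear range), luciferin; imidazole pH 7.2 / KCl / MgCl2 / Tween / BSA buffer; 8 min RT; luminescence.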
# The depositor's hits bear a star; ? = inconclusive; . = no result given; [ ] = another dose, or the depositor's remark. Calls come from the whole dose curve; as a rule, active = well fitted curve in the direction sought with a large enough effect; inconclusive = small, poorly fitted or top-dose-only effect, or another doubt; inactive = no such curve, though single readings can be large; an effect the other way counts as inactive or inconclusive. Potency is the fitted concentration of half-maximal effect.
SMILES,ELG1 genotoxic,NPC1 promoter act,FLuc modulator,Rab9 prom act,SMN2 splice enh,Luc counter
CCc1ccc(/C=C2\SC(=S)N(CCCC(=O)Nc3ccc(C(=O)O)cc3)C2=O)cc1,7.5%,-22.3%,4.78µM*,-32.7%,.,.
Cc1nc2sc(C(=O)c3ccccc3)c(N)c2c(C)c1C,11.3%,9.1%,?,29.3%,0.8%,0.1%
CCn1cc(Br)c(C(=O)NN)n1,1.3%,?,3.1%,1.6%,8.5%,5.9%
CCn1cc(S(=O)(=O)c2cc(C)cc(C)c2)c(=O)c2cc(F)c(N3CCN(c4ccccc4)CC3)cc21,.,.,0.0%,.,.,.
COc1ccc(-n2c(=O)c(CCc3ccccc3)nc3cnc(N4CCNCC4)nc32)cc1,.,.,.,.,-7.0%,-2.2%
O=c1cc(-c2ccccc2)nc2nc(SCc3ccccc3)[nH]n12,12.4%,1.1%,26.9µM*,8.3%,6.3%,-4.6%
O=C(Nc1ccc2oc(-c3ccccc3)nc2c1)c1ccccc1F,18.8%,?,?,2.51µM*,12.6µM*,1.6%
Cc1nnc(NC(=O)CSc2n[nH]c(-c3ccccc3C)n2)s1,3.7%,0.6%,-1.2%,-11.5%,.,.
O=C(Nc1ccccc1)c1ccc(CSc2ccccn2)cc1,?,1.26µM*,2.13µM*,1.58µM*,22.4µM*,11.2µM*
O=C(/C=C/c1ccoc1)c1ccccc1O,?,-2.8%,9.53µM*,-2.6%,-6.9%,-5.1%
COc1ccc(Cl)cc1NC(=O)c1cc2ccccn2n1,.,.,-2.2%,.,.,.
O=C(Nc1ccc2c(c1)OCO2)c1ccc(Cl)s1,2.59µM*,2.24µM*,4.26µM*,2µM*,7.08µM*,?
CCOC(=O)c1cc(-c2ccccc2)n(-c2cccc(C(=O)Nc3ccc(OC)cc3)c2)c1C,.,.,-6.0%,.,.,.
O=C(O)c1c(-c2c3ccc(=O)cc-3oc3cc(O)ccc23)cc2ccccc2c1-c1ccccc1,.,.,.,.,2.3%[9.22 µM],-4.2%[7.66 µM]
CCN(CC)c1ccc(/C=N/NC(=O)c2ccc3nc[nH]c3c2)cc1,6.1%,3.3%,19µM*,0.3%,.,.
Cc1ccc(C)c(N(C)C(=O)c2cn(C)c(=O)c3ccccc23)c1,.,.,-12.4%,.,6.0%,.
CCC(C(=O)Nc1ccc(C)c(Cl)c1)n1c(=O)c(-c2ccccc2NC(C)=O)nc2ccccc21 (configuration not stated),.,.,-1.5%,.,.,.
O=C(N/N=C/c1ccc[nH]1)c1ccc(Cl)cc1,18.6%,-23.7%,10.7µM*,-2.5%,8.3%,-3.9%
COCCN(C(=O)CSc1nnc(Nc2ccc(C)cc2)s1)c1c(N)n(CC(C)C)c(=O)[nH]c1=O,2.2%,-2.0%,10.7µM*,-1.0%,11.8%,-1.4%
CCn1ccc(C(=O)Nc2ccccc2Cl)n1,8.2µM*,2µM*,10.7µM*,1.58µM*,.,-11.5%
COc1cccc(/C=N/n2c(C)nc3ccccc32)c1OC,-3.1%,-0.2%,?,-3.3%,-47.6%,-3.5%
Cc1nc2ccccc2c(=O)n1/N=C/c1ccccc1,1.6%,3.2%,?,3.6%,3.7%,-1.2%
CCCOc1ccc(CNC(=O)Cn2cc3c(n2)-c2c(oc(C(=O)N4CCOCC4)c2C)CC3)cc1,.,.,0.6%,.,.,.
COc1ccc(C(=O)Nc2ccc(NC(=O)c3ccco3)cc2)cc1,?,0.5%,-8.9%,10.7%,.,.
COCCC1CCCCN1C(=O)c1ccc2nc(Cc3ccccc3F)oc2c1 (configuration not stated),10.3µM*,1.78µM*,8.49µM*,2.82µM*,.,.
SMILES,ELG1 genotoxic,NPC1 promoter act,FLuc modulator,Rab9 prom act,SMN2 splice enh,Luc counter
O=C(/C=C/c1ccc(O)c(O)c1)OCCc1ccccc1,.,-8.3%[46.1 µM],.,-25.0%[46.1 µM],15.8µM*,-3.9%
COC(=O)CSc1nnc(-c2cccc(NC(=O)c3ccc(C)cc3)c2)n1C,-1.6%,2.0%,23.9µM*,-0.3%,-34.6%,-2.9%
COc1cc(CCN2C(=O)N[C@@H](c3ccccc3)C(C(C)=O)=C2C)cc(OC)c1OC,.,.,.,.,11.2%,0.6%
CCc1ccccc1N(C)C(=O)c1cn(CC(C)C)c(=O)c2cc(OC)c(OC)cc12,.,.,2.0%,.,-18.1%,.
Cc1ccc(-n2ncc3c(N4CCCCC4)ncnc32)cc1,.,.,0.0757µM*,.,.,.
Cn1c(O)c(/C=N/NC(=O)c2cc3ccccc3cc2O)c2ccccc21,?,?,16.9µM*,3.55µM*,.,.
COC(C(=O)Nc1ccc(C(N)=O)cc1)c1ccccc1 (configuration not stated),-1.7%,1.4%,3.9%,-7.8%,15.8µM*,0.4%
COc1ccc(C2Nc3ccccc3C(=O)N2Cc2ccccc2)cc1COc1ccc(Cl)cc1Cl (configuration not stated),.,-2.6%,12.7%,2.2%,.,.
O=C(Nc1ccc(OCC(=O)N2CCOCC2)cc1)c1cccc(Cl)c1,3.0%,24.9%,7.57µM*,29.3%,.,.
CCn1c(Cc2ccccc2)nnc1SCC(=O)Nc1nnc(-c2ccccc2)s1,15.9%,0.2%,?,-2.8%,0.112µM*,4.7%
COc1cc(C(CC(=O)Nc2cc(C)ccc2C)N2Cc3ccccc3C2=O)cc(OC)c1OC (configuration not stated),.,.,0.4%,.,.,.
COc1ccccc1NC(=O)C(=O)Nc1ccccn1,?,3.98µM*,8.49µM*,3.16µM*,15.8µM*,?
Brc1ccc(-c2csc(-c3c[nH]c4ccccc34)n2)cc1,10.2%,?,21.3µM*,9.3%,?,-3.5%
Cc1cc(C(=O)N/N=C/c2c[nH]c3ccccc23)c(C)o1,11.0%,1.2%,19µM*,-0.3%,-2.6%,2.3%
C=CCN=Cc1sc2ccc(OCC)cc2c1O,?,3.16µM*,8.49µM*,2.82µM*,.,.
Cc1ccsc1C1C(C#N)=C(N)N(N(C)C)C2=C1C(=O)CC(C)(C)C2 (configuration not stated),-6.9%,-0.8%,-0.3%,-4.0%,25.1µM*,3.0%
Cc1nc2sc(C(=O)Nc3ccccc3)c(N)c2c(C)c1[N+](=O)[O-],7.3µM*,3.16µM*,?,4.47µM*,?,0.3%
CCOc1ccc2c(c1)c(=O)c(C(=O)c1ccc(CC)cc1)cn2CC(=O)Nc1ccccc1OC,.,.,-4.2%,.,-5.6%,.
CC1C(=O)N(C)C(=O)c2nc[nH]c21 (configuration not stated),.,1.7%[46.1 µM],.,-0.4%[46.1 µM],-5.4%,-2.6%
OC1CCC(NC(=S)Nc2ccc(SC(F)F)cc2)CC1 (configuration not stated),?,?,21.3µM*,?,15.8µM*,1.1%
COc1ccc(NC(=O)Nc2c[nH]c(=O)[nH]c2=O)c(OC)c1,.,.,5.8%,.,.,.
CCOc1ccc2nc(N3CCC(C(=O)N4CCN(C5CCCCC5)CC4)CC3)sc2c1,4.2%,11.5%,-18.8%,1.8%,-16.2%,-0.9%
Cc1ccc2c(=O)c(C(=O)c3ccccc3)cn(CC(=O)NCc3ccccc3)c2n1,.,.,-2.1%,.,.,.
CC(Cc1ccccc1)NC(=O)/C=C/c1ccc([N+](=O)[O-])cc1 (configuration not stated),-0.6%,-0.7%,2.3%,1.5%,-4.6%,-4.4%
COc1ccc(/C=C/C(=O)Nc2ccccc2C(F)(F)F)cc1,9.6%,?,?,?,?,-8.6%
O=C(Cn1c(=O)oc2cc(S(=O)(=O)N3CCCCCC3)ccc21)Nc1ccc(F)cc1F,.,.,?,.,-3.8%,.
Cc1ccc(-n2cc(CN3CCN(C(=O)c4ncn[nH]4)CC3)c(-c3ccc(F)cc3)n2)cc1,-9.4%,0.2%,9.53µM*,-1.8%,.,.

# Screens: PubChem, National Center for Advancing Translational Sciences (NCATS)
